Screening results as filed in PubChem.
Hits are enriched below; roughly 3.6% of the tested compounds scored in any of these assays.
CRFR2-BP antag: blocks CRF-induced signaling of the CRF-BP/CRF-R2 complex; HEK293 CRF-R2/CRF-BP, CRF-induced calcium fluorescence; inhibition, % at 11.8 µM; actives 0.59% (n = 350,000);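 active means inhibition of the ligand-induced calcium signal above about 50% at the single tested concentration, limit read from the data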
NadD block: NadD (S. aureus) enzyme inhibition. inhibition, % at 20 µM. purified NadD enzyme, colorimetric absorbance read-out. actives 0.78% (n = 360,000). AID 602399; in the data active means inhibition above about 26%
FAS-TE inh: blocks the thioesterase domain of human fatty acid synthase | P49327 | recombinant FAS-TE, OMFH fluorogenic substrate, fluorescence endpoint | inhibition, % at 15 µM | actives 0.67% (n = 360,000) | AID 602261;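 active means compounds whose normalised, plate-corrected inhibition of enzyme fluorescence in the single-dose primary screen is 50% or more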
NRP1-CendR mod: modulators of CendR peptide binding to human neuropilin-1; actives 0.85% (n = 360,000); AID 602438; FAM-RPARPAR peptide binding to NRP-1, fluorescence polarization; inhibition, % at 25 µM; O14786;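 active means inhibition or corrected inhibition above about 18%, plus a signal ratio from 0.5 to 1.5, limit read from the data, passing the limit was not always enough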
Target sequence (O14786 whole entry, looked up): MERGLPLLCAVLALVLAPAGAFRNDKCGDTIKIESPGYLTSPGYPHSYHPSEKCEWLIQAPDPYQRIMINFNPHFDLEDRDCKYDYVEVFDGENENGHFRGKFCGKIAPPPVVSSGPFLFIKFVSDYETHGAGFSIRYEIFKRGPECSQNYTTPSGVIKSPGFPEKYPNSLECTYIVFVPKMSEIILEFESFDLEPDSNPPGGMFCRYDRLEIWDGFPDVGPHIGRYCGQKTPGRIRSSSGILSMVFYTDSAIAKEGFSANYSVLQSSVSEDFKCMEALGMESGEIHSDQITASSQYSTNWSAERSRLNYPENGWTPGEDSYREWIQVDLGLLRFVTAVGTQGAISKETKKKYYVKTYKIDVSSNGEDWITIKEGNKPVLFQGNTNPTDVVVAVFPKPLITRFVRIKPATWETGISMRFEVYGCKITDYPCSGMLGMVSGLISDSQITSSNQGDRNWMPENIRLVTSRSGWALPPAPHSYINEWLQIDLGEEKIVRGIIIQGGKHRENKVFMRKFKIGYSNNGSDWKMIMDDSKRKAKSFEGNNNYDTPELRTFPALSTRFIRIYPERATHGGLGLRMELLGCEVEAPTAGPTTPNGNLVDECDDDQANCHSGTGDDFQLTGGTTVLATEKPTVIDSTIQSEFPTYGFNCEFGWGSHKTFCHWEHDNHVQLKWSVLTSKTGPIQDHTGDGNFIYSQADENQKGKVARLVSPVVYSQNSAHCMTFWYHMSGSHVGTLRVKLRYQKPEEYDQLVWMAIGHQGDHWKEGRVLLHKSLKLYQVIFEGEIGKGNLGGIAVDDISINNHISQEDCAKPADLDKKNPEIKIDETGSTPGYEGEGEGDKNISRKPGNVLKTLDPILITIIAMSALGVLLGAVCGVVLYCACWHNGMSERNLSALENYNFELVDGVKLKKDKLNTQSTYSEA
Myeloid diff MLP: promotes myeloid progenitor differentiation; ER-HoxA9 myeloid progenitors, lysozyme-GFP differentiation, flow cytometry; calls only at 10 µM; actives 1% (n = 360,000); AID 624256;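 active means normalized GFP-positive differentiation at or above the plate's own cutoff, the solvent-only control mean plus 3 SD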;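 further: cells exposed to compound for four days before flow analysis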
Numbers stand for hits; - = inactive; . = no result shown; + = active, no number.

SMILES	CRFR2-BP antag	NadD block	FAS-TE inh	NRP1-CendR mod	Myeloid diff MLP
C[C@H](NC(=O)[C@H]1N2C(=O)c3ccccc3C2SC1(C)C)C(=O)NCC1CCCO1 (stereo partly drawn)	-	-	-	-	-
CCCOc1ccc(F)cc1-c1cc(C(=O)NCc2cccc(C(F)(F)F)c2)[nH]n1	.	-	-	-	-
[O-][n+]1cccc2c(Br)cc(Br)c(O)c21	-	-	-	-	-
COc1ccc(NC(=O)Nc2cccc(C(F)(F)F)c2)cn1	-	-	-	28	-
O=c1[nH]c(=O)n([C@H]2C[C@H](O)[C@@H](CO)O2)cc1C(F)(F)F	-	-	-	-	+
CC(C)c1ccc(S(=O)(=O)N2CCN(C(=O)CN3C(=O)c4ccccc4C3=O)CC2)cc1	-	-	-	30.1	-
CCOc1cc(N2CCOCC2)c(OCC)cc1NC(=O)c1cccc(S(=O)(=O)N2CCOCC2)c1	-	-	-	-	-
O=C(c1n[nH]c2ccccc12)N1CCN(S(=O)(=O)c2ccc3ccccc3c2)CC1	-	-	-	47	-
Cc1ccc(C)c(S(=O)(=O)N2CCN(C(C(=O)Nc3ccc(F)cc3)c3ccccc3)CC2)c1 (stereo not drawn)	-	-	-	-	-
Cc1cccc([C@@H]2[C@@H]3C(=O)N(Cc4ccccc4)C(=O)[C@@H]3[C@]3(C)C(=O)N(c4ccc(C(F)(F)F)cc4)C(=O)N23)c1	-	-	81.3	-	-
CNc1ncnc2c1ncn2[C@H]1CN(CCc2ccccc2)C[C@@H](CO)O1	.	-	-	-	-
COc1ccc(CCNC(=O)c2ccc3c(c2)S(=O)(=O)N=C2CCCCCN23)cc1OC	-	-	-	-	-
COCCN1C[C@@H](CO)O[C@@H](n2cnc3c(N(C)C)ncnc32)C1	.	-	-	-	-
CC1CCN(S(=O)(=O)c2ccc(C(=O)NNC(=O)C3CC3)cc2)CC1	-	-	-	-	-
O=C(CSc1ccccn1)N/N=C/C=C/c1ccccc1	-	-	-	22	-
CCOC(=O)c1sc(-c2ccc(OC)cc2)cc1N	-	-	-	26	-
CCOc1ccc(S(=O)(=O)NCCC(=O)N2CC(C)OC(C)C2)cc1 (stereo not drawn)	-	-	-	-	-
CCC1(C)Nc2ccccc2C(=O)N1O (stereo not drawn)	-	-	-	25.9	-
COc1ccc(C(=O)Nc2ccc(C(=O)OCC(=O)c3cccc4ccccc34)cc2)cc1	-	-	-	32	-
COc1ccc(Cl)cc1NC(=O)CN1C(=O)CCS(=O)(=O)c2ccccc21	-	-	-	-	-
COc1ccc(S(=O)(=O)Nc2ccc(N3CCOCC3)cc2)cc1[N+](=O)[O-]	-	-	-	24.8	-
O=C(Cn1c(=O)sc2ccccc21)NCc1ccccn1	-	-	-	-	+
CC(C)(C)NC(=O)C(OC(=O)c1cccs1)c1ccc(C#N)cc1 (stereo not drawn)	-	-	-	-	-
CCCCc1ccc(NC(=S)Nc2cccnc2)cc1	53	-	-	-	-
COc1cc(CCc2ccccc2)c(C(=O)O)c(O)c1CC=C(C)C	61	-	-	-	-
SMILES	CRFR2-BP antag	NadD block	FAS-TE inh	NRP1-CendR mod	Myeloid diff MLP
CCN(CC)Cc1c(O)ccc2c(C)c(CC(=O)OC)c(=O)oc12	-	-	-	47	-
CCn1c(=S)[nH]c2ccccc21	-	-	-	-	-
O=C(CCC(=O)N(CC(=O)NC1CCCC1)Cc1ccccc1Cl)Nc1nccs1	-	-	-	-	-
O/C(=C\c1nc2ccccc2nc1/C=C(\O)c1ccccc1)c1ccccc1	83.6	-	-	-	+
Cc1ccc(NC(=O)[C@H](CC(C)C)NC(=O)[C@@H]2Cc3ccccc3CN2)cc1	-	-	-	21.2	-
COCCn1cnnc1SCC(=O)Nc1sccc1C(N)=O	-	-	-	-	-
Cc1ccc(C(=O)c2c(NC(=O)CSc3nnc(N)s3)sc3c2CCCC3)cc1	-	-	-	32.6	-
O=C1CC(O)(C(F)(F)F)Oc2c1ccc1ccccc21 (stereo not drawn)	65	-	-	-	-
Cc1ccc(C)c(NC(=O)C(=O)NCCCN2CCOCC2)c1	-	-	-	33	-
Cc1ccc(-c2c(C#N)c(N)nc3c2CCCCC3)o1	-	-	-	-	-
CC(C#N)Sc1nnc(-c2ccccc2F)n1C1CC1 (stereo not drawn)	-	-	-	-	-
CN1CCN(C(=O)c2ccc(N(C)S(=O)(=O)c3cccs3)cc2)CC1	-	-	-	22	-
COC(=O)c1c(C(=O)OC)c(-c2cccc(Cl)c2)n2c1CS(=O)(=O)C2	-	-	-	-	+
CCOc1ccc(CNC(=O)CCn2c(=O)oc3ccccc32)cc1OC	-	-	-	-	-
Cc1cccc(-c2noc(CSc3ccccc3)n2)c1	-	-	-	31	-
CC1CN(C(=O)c2cccc(S(=O)(=O)NCc3ccccc3)c2)CC(C)O1 (stereo not drawn)	-	-	-	-	-
CN(Cc1ccc2c(c1)CCCN2C)C(=O)[C@H]1O[C@@H](n2ccc(=O)[nH]c2=O)[C@H](O)[C@@H]1O	.	-	-	27	-
Cn1c(=O)c(N=O)c(N)n(Cc2ccccc2)c1=S	-	-	-	-	-
COc1ccc(N2CCCC2)c(NC(=O)c2ccc(Br)o2)c1	-	-	-	61	-
CSc1ccccc1NC(=O)CO/N=C(\C)c1cc2ccccc2o1	-	-	-	-	-
COc1ccc(-c2[nH]ncc2CN2CCN(C(=O)c3cccs3)CC2)c(F)c1	-	-	-	-	+
Cc1ccc(S(=O)(=O)NCc2nnnn2-c2ccc(F)cc2)cc1	-	-	-	-	-
COc1ccc2c(c1)c(=O)oc1cc(OCC(=O)N3CCc4ccccc4C3)ccc12	-	33	-	-	-
CC(C)(C)c1ccc(SCCc2cccnc2)cc1	71	-	-	31	-
CC(C)C[C@H](NC(=O)c1nc[nH]c1C(=O)N[C@@H](CCCCN)C(=O)OC(C)(C)C)C(=O)OC(C)(C)C	-	-	-	-	-
SMILES	CRFR2-BP antag	NadD block	FAS-TE inh	NRP1-CendR mod	Myeloid diff MLP
O=c1c2c([N+](=O)[O-])cc([N+](=O)[O-])cc2sn1Cc1ccccc1	-	-	-	-	-
CCOc1ccc(C(=O)OCC(=O)N(Cc2ccccc2)Cc2ccccc2)cc1OC	-	-	-	-	-
CNC(=O)C1CCC(=O)N1Cc1ccc(C)cc1 (stereo not drawn)	-	-	-	-	-
CC(N=C1NS(=O)(=O)c2ccccc21)C(=O)NCCCc1ccccc1 (stereo not drawn)	-	-	-	-	-
C(=N\Nc1nncc2ccccc12)/c1ccccc1	-	-	-	-	-
Cc1csc2nc(SCC(=O)Nc3ccccc3F)[nH]c(=O)c12	-	-	-	-	-
CCOC(=O)C1(Cc2ccccc2)CCN(Cc2cccn2-c2nccs2)CC1	-	-	-	33.0	-
Cc1ccc(OCc2cc(C(=O)N3CCN(CC(=O)NC(C)C)CC3)no2)cn1	72	-	-	-	-
Cc1noc(C)c1C(=O)Nc1ccc(N(C)C)cc1	-	-	-	-	-
